The Inhibition is the drop in the measured response relative to a control, in per cent.

Here are results for 18 compounds from ChEMBL document CHEMBL4296182, “CO-ADD screening of NIH NCI Diversity Set V”.

For part of these data: Entries with a potency or affinity are not part of this list.

One experiment has as its system Staphylococcus aureus. In words: Antibacterial activity against Staphylococcus aureus MRSA ATCC 43300 (CO-ADD:GP_020); MIC in CAMBH media using NBS plates, by Resazurin F(560/590). It is filed as functional. The following applies: Concentration 20 uM, ASSAY_TEST Inhibition of Bacterial Growth, detection method Resazurin, Fluorescence (ex560/em590), MEDIA CAMHB, plate type 384well, CORNING #3640, time 18 hr. On the technique in general: Alamar Blue is a resazurin reagent that responds to reducing activity.

The next experiment has as its system Acinetobacter baumannii. Briefly: Antibacterial activity against Acinetobacter baumannii ATCC 19606 (CO-ADD:GN_034); MIC in CAMBH media using NBS plates, by Resazurin F(560/590). It is filed as functional. To be noted: Concentration 20 uM, ASSAY_TEST Inhibition of Bacterial Growth, detection method Resazurin, Fluorescence (ex560/em590), MEDIA CAMHB, plate type 384well, CORNING #3640, time 18 hr.

The subject of the next experiment is Escherichia coli. Briefly: Antibacterial activity against Escherichia coli ATCC 25922 (CO-ADD:GN_001); MIC in CAMBH media using NBS plates, by Resazurin F(560/590). It is filed as functional. The following applies: Concentration 20 uM, ASSAY_TEST Inhibition of Bacterial Growth, detection method Resazurin, Fluorescence (ex560/em590), MEDIA CAMHB, plate type 384well, CORNING #3640, time 18 hr.

Another experiment has as its system Klebsiella pneumoniae. The following applies: Concentration 20 uM; ASSAY_TEST Inhibition of Bacterial Growth; detection method Absorption (OD600); MEDIA CAMHB; plate type 384well; NBS; CORNING #3640; time 18 hr.
A further experiment relates to Candida albicans. To be noted: 20 µM.
A further experiment deals with Cryptococcus neoformans. To be noted: Concentration 20 uM; ASSAY_TEST Inhibition of Fungal Growth; detection method Resazurin; Absorption (OD600-OD570); plate type 384well; NBS; CORNING #3640.

For the compound `Cc1nnc2nc(-c3ccccc3)nc(-c3ccccc3)n12`, the Inhibition in the experiment with Staphylococcus aureus was -12.94%; in the experiment with Acinetobacter baumannii, 8.22%; with Escherichia coli, 2.26%; with Klebsiella pneumoniae, 4.14%; with Candida albicans, 4.58%; with Cryptococcus neoformans, -11.59%.
Take `Cc1cc(C)c2c(SC(C)C)nc(N)nc2n1`: the Inhibition in the experiment with Staphylococcus aureus is -0.52%; in the experiment on Acinetobacter baumannii, -6.63%; in the experiment with Escherichia coli it was 2.33%; in the experiment with Klebsiella pneumoniae, 4.23%; with Candida albicans, 0.54%; in the experiment with Cryptococcus neoformans, -10.66%.
Turning to `O=C(c1ccccc1)c1ccccc1C(=O)c1ccccc1`, the Inhibition in the experiment on Staphylococcus aureus is 16.85%; with Acinetobacter baumannii, 12.71%; with Escherichia coli, 4.94%; in the experiment on Klebsiella pneumoniae it was 16.03%; in the experiment on Candida albicans, 2.49%; in the experiment with Cryptococcus neoformans, -5.73%.
For `Cc1cc(O)c2cc(C(=O)c3ccccc3)ccc2n1`, the Inhibition in the experiment with Staphylococcus aureus was 13.49%; in the experiment on Acinetobacter baumannii, 5.7%; with Escherichia coli, 2.87%; with Klebsiella pneumoniae, 7.32%; in the experiment on Candida albicans it was 2.58%; in the experiment with Cryptococcus neoformans it was -7.43%.
For `CSC(=NS(=O)(=O)c1ccccc1)NNC(=O)c1c(-c2c(Cl)cccc2Cl)noc1C`, the Inhibition in the experiment with Staphylococcus aureus was 2.63%; in the experiment with Acinetobacter baumannii it was 2.35%; in the experiment on Escherichia coli it was -1.44%; in the experiment with Klebsiella pneumoniae it was 10.18%; in the experiment with Candida albicans, 6.77%; in the experiment on Cryptococcus neoformans, -2.9%.
On to `Cn1ncc2c(Nc3ccccc3Cl)nc(Cl)nc21`, for which the Inhibition in the experiment with Staphylococcus aureus is 11.91%; in the experiment with Acinetobacter baumannii it was 12.64%; in the experiment with Escherichia coli, 1.79%; in the experiment on Klebsiella pneumoniae, 7.78%; in the experiment with Candida albicans it was 7.2%; in the experiment with Cryptococcus neoformans, -6.78%.
Take `CC(=O)Nc1cc(NC(C)=O)ncn1`: the Inhibition with Staphylococcus aureus is 12.16%; with Acinetobacter baumannii it was -10.63%; in the experiment on Escherichia coli, 12.12%; with Klebsiella pneumoniae, 16.66%; in the experiment with Candida albicans, 3.12%; in the experiment with Cryptococcus neoformans, -1.27%.
In the case of `O=C(O)c1ccc2c(c1Nc1ccccc1)C(=O)c1ccccc1C2=O`, the Inhibition is 9.32% in the experiment with Staphylococcus aureus; -23.2% with Acinetobacter baumannii; 18.5% with Escherichia coli; 7% in the experiment on Klebsiella pneumoniae; 1.26% in the experiment on Candida albicans; -10.37% in the experiment with Cryptococcus neoformans.
For `N=C(N)NC(=S)Nc1ccc(Cl)cc1`, the Inhibition in the experiment on Staphylococcus aureus is 29.08%; in the experiment with Acinetobacter baumannii, 3.91%; with Escherichia coli, 19.57%; in the experiment with Klebsiella pneumoniae it was 9.15%; with Candida albicans, 20%; with Cryptococcus neoformans, -7.26%.
`C#CC(C)OCC1CNC(=S)O1` (stereo not drawn): the Inhibition with Staphylococcus aureus was found to be 8.34%; in the experiment on Acinetobacter baumannii it was 0.13%; with Escherichia coli, 10.24%; in the experiment with Klebsiella pneumoniae, 3.71%; in the experiment with Candida albicans, 4.06%; with Cryptococcus neoformans it was 15.9%.
On to `Cc1ccc(NC(=O)N2CCCCC2)cc1[N+](=O)[O-]`, for which the Inhibition with Staphylococcus aureus was 0.24%; in the experiment with Acinetobacter baumannii, -10.39%; in the experiment with Escherichia coli, 3.85%; in the experiment with Klebsiella pneumoniae, 3.41%; in the experiment with Candida albicans, 6.56%; with Cryptococcus neoformans it was -11.71%.
Take `CCN(CC)CCNC(=O)c1ccc(NCN2C(=O)NC(c3ccccc3)(c3ccccc3)C2=O)cc1`: the Inhibition was 12.78% with Staphylococcus aureus; -11.12% in the experiment with Acinetobacter baumannii; 11.42% with Escherichia coli; 8.03% in the experiment on Klebsiella pneumoniae; 1.74% with Candida albicans; -3.88% with Cryptococcus neoformans.
Regarding `CN(C)Cc1c[nH]c2nccnc12`, the Inhibition is 11.84% in the experiment with Staphylococcus aureus; -4.46% with Acinetobacter baumannii; 11.46% in the experiment on Escherichia coli; 8.34% in the experiment on Klebsiella pneumoniae; 0.19% with Candida albicans; 2.55% in the experiment with Cryptococcus neoformans.
For `CCCc1nc(NC(=O)c2ccccc2)nc(NC(=O)c2ccccc2)n1`, the Inhibition was -10.01% in the experiment on Staphylococcus aureus; -7.86% in the experiment on Acinetobacter baumannii; 8.74% with Escherichia coli; 10.41% in the experiment on Klebsiella pneumoniae; 3.97% in the experiment on Candida albicans; -9.1% in the experiment with Cryptococcus neoformans.
In the case of `CCOC(=O)c1nn(C)c2[nH]c(=O)n(C)c(=O)c12`, the Inhibition with Staphylococcus aureus is 7.94%; with Acinetobacter baumannii it was 11.46%; in the experiment with Escherichia coli, 12.75%; in the experiment on Klebsiella pneumoniae it was 11.59%; in the experiment with Candida albicans it was 2.22%; in the experiment with Cryptococcus neoformans, -11.62%.
`COc1ccccc1/C=C1\Cc2ccccc2C1=O`: the Inhibition in the experiment with Staphylococcus aureus is -0.35%; in the experiment on Acinetobacter baumannii, 7.42%; in the experiment on Escherichia coli it was -7.65%; in the experiment on Klebsiella pneumoniae, 12%; in the experiment on Candida albicans, 10.8%; with Cryptococcus neoformans, -2%.
On to `O=C(O)C1C2OC3C(OC(=O)C31)C2Br` (stereo not drawn), for which the Inhibition came to 25.96% in the experiment with Staphylococcus aureus; 9.29% with Acinetobacter baumannii; 24.67% in the experiment with Escherichia coli; 4% with Klebsiella pneumoniae; 4.3% in the experiment on Candida albicans; 11.09% with Cryptococcus neoformans.
Consider `O=C(Nc1ccc(C2=NCCCN2)cc1)Nc1ccc(C2=NCCCN2)cc1`, for which the Inhibition with Staphylococcus aureus was 7.85%; in the experiment on Acinetobacter baumannii, 9.82%; with Escherichia coli, -5.49%; in the experiment on Klebsiella pneumoniae, 24.63%; in the experiment with Candida albicans it was 1.67%; in the experiment with Cryptococcus neoformans, -6.84%.
